Screening results from PubChem BioAssay.
An excerpt weighted towards active compounds, which were near 2.3% of everything screened.
iPSC survival up: enhancers of single-cell hiPSC survival, primary screen, ATPlite luminescence. 100% = ROCK inhibitor wells, 0% = DMSO. AID 602274, 2012. hit rate 0.044% among 360,000. survival enhancement, % at 20 µM; in the data active means survival enhancement above about 18%;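 further: cells exposed to compounds for 16 hours before the ATP read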
HIF-2a inh: HIF-2a reporter inhibitors, primary screen, luminescence, 786-0 RCC cells. hit rate 0.72% among 360,000. inhibition, % at 18.8 µM. 786-0 RCC cells HIF-2a reporter, luciferase luminescence, overnight;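 active means inhibition of the luminescence signal of 40% or more relative to plate controls, in a single-dose primary screen at 18.75 µM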
LGR2 inh: inhibitors of bursicon-induced LGR2 CRE-luciferase signal, primary screen, cell-based, HEK293, CRE-luciferase reporter, bursicon stimulation; Drosophila bursicon receptor LGR2 (rickets); bursicon-stimulated, 4 h; inhibition, % at 9.99 µM; hit rate 0.35% among 380,000;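 active means drop in luminescence signal, shown as inhibition above about 50% in the replicate tests, limit read from the data, passing the limit was not always enough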;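 further: agonist challenge used bursicon conditioned medium at about half maximal strength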
TWEAK Fn14 block: inhibitors of TWEAK-Fn14 signaling, primary screen, luciferase reporter cells, uHTS; hit rate 2% among 360,000; TWEAK-stimulated Fn14 reporter cells, luciferase luminescence, 8 h; inhibition, % at 10 µM; AID 1159606, 2016; in the data active means inhibition above about 50%
CF NFkB block: inhibitors of PAF-induced NF-kB signaling, primary screen, cell-based, GFP fluorescence, uHTS | KKLEB NF-kB-GFP reporter, GFP fluorescence overnight | inhibition, % at 5 µM | hit rate 0.86% among 360,000;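 active means at least 50% inhibition at 5 µM, scaled per plate between neutral and stimulator controls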;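 further: PAF is a Pseudomonas aeruginosa culture filtrate used as stimulus; plate controls were PAF-stimulated DMSO wells for no effect and unstimulated DMSO wells for full effect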
KKLEB cytotox: cytotoxicity in KKLEB CF airway cells, primary screen, cytotoxicity control for CF NF-kB inhibitor project, cell-based, uHTS, fluorescence assay plates. KKLEB CF airway cells viability, ATPlite luminescence, overnight; stronger effect = lower value; cells stimulated with P. aeruginosa culture filtrate. activity change (cytotoxicity), % at 5 µM. hit rate 0.36% among 360,000. AID 602141, 2011;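 active means corrected activity change at or below -50% at 5 µM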
* marks the source's active call; other numbers are inactive results; / = not tested or not shown; ! = not confirmed by another sample.

SMILES	iPSC survival up	HIF-2a inh	LGR2 inh	TWEAK Fn14 block	CF NFkB block	KKLEB cytotox
CO[C@@H]1CN(C)C(=O)c2cc(NC(=O)NC(C)C)ccc2OC[C@@H](C)N(C(=O)CC2CC2)C[C@@H]1C	/	/	0.8	/	/	/
CC(C)CC1Nc2ncnc(N3CCN(c4ccccc4)CC3)c2N(Cc2ccccc2)C1=O (configuration not stated)	22.6*!	7.5	30.3	-23.3	-2.6	6.6
O=C(Nc1ccccc1F)N[C@H]1CC[C@H](CCNS(=O)(=O)c2ccc(Cl)cc2)O[C@@H]1CO	/	/	-2.0	/	/	/
C[C@@H]1CN([C@H](C)CO)C(=O)c2cc(NC(=O)CCC(F)(F)F)ccc2O[C@@H]1CN(C)Cc1ccc(C(=O)O)cc1	/	/	-8.4	/	/	/
COc1ccc([C@@]2(C(C)C)ON(c3ccccc3C(F)(F)F)C2=O)cc1	-0.2	7.3	33.9	9.1	52.9*	-0.3
O=C(NCCCl)NNc1c(Cl)cc(Cl)cc1Cl	-1.6	-110.8	4.4	51.1*	4.7	-4.8
COCCn1c(=O)[nH]c2cc(C(=O)N3CCN(c4ccc(Cl)cc4)CC3)ccc2c1=O	-0.5	9.3	-6.3	25.4	-4.2	13.9
O=C(O)COc1ccc(NC(=O)C(c2ccccc2)c2ccccc2)cc1	-0.1	22.9	-7.1	-4.6	0.7	-3.5
COc1ccc(-c2cnc3c(c2)C(=O)N([C@@H](C)CO)C[C@H](C)[C@@H](CN(C)Cc2ccccc2)O3)cc1	/	/	5.7	/	/	/
O=S(=O)(c1ccc(Cl)c(Cl)c1)c1snnc1-c1ccccc1	-5.2	77.0*	/	77.8*	56.3*	-44.9
Cc1ccc(Cl)cc1NC(=O)COC(=O)c1ccccc1O	-0.4	18.9	4.0	-33.1	2.1	3.6
CCOC(=O)c1sc(Nc2ccccc2Cl)nc1C	-1.0	-340.2	-108.1	-39.7	17.4	-4.6
CO[C@H]1CN(C)C(=O)c2cc(NC(=O)c3cccc(Oc4ccccc4)c3)ccc2OC[C@@H](C)NC[C@@H]1C	/	/	2.5	/	/	/
c1ccc2[nH]c(CSc3nnc(-c4ccncc4)o3)nc2c1	-0.8	8.1	/	58.4*	-5.7	-2.1
Cc1ccc(-c2onc(C)c2C)cc1S(=O)(=O)N1CCOc2ccccc21	0.1	14.2	19.7	64.2*	-3.8	-5.9
CCN(CC)CCNCC(=O)N1c2ccccc2CCc2ccc(NC(=O)OC)cc21	-0.4	9.0	6.6	105.0*	-14.3	0.6
COC(=O)[C@@]1(Cc2ccccc2)[C@@H]2C(=CC(=O)[C@H]2CC(=O)C(=O)N(C)C)CN1C(=O)c1ccccc1	-1.7	67.8*	/	36.8	14.1	14.3
O=C(Nc1ccccn1)C(=O)Nc1ccccn1	-0.6	-217.6	-10.3	51.0*	-4.3	10.3
Cc1nnsc1NC(=O)OCc1ccc(C(C)(C)C)cc1	-0.8	-6.7	-26.0	56.0*	-6.5	3.2
C[N+](C)(C)CCC(=O)N1C/C(=C/c2ccccc2)C(=O)/C(=C\c2ccccc2)C1	-3.2	-0.1	9.0	27.9	-118.0	7.8
C[C@H](CO)N1C[C@H](C)[C@@H](CN(C)S(C)(=O)=O)Oc2ncc(C3=CCCCC3)cc2C1=O	/	/	25.6	/	/	/
O=C(NCCc1ccc(Cl)cc1)c1ccc(S(=O)(=O)N2CCCC2)cc1	1.0	17.3	-10.4	-5.1	-0.1	-4.2
O=C(Nc1ccc2c(c1)[C@@H]1C[C@H](CC(=O)N3CCOCC3)O[C@H](CO)[C@@H]1O2)NC1CCCC1	/	/	-9.1	/	/	/
COC(=O)c1cc(S(=O)(=O)N2CCN(c3ccccc3F)CC2)c[nH]1	-0.5	9.6	-7.5	16.9	7.6	-11.8
COc1ccc2c3c([nH]c2c1)[C@@H](CO)N(C(=O)C1CCCC1)CC31CN(C(=O)c2ccncc2)C1	/	/	-11.5	/	/	/
CC(C)(C)c1cc[n+](/C(C(=S)Nc2ccccc2F)=C(/[O-])c2ccc3c(c2)OCCO3)cc1	-0.3	-93.0	-31.9	11.9	5.6	7.7
Cn1cnc(C(=O)NCc2ccc(CNC(=O)OC(C)(C)C)cc2)c1C(=O)NCc1ccc(CNC(=O)OC(C)(C)C)cc1	5.3	20.3	1.2	58.3*	12.5	-11.8
Cc1ccoc1C(=O)Nc1ccc2ccccc2c1	-0.4	-94.2	60.0*	35.5	2.0	-21.7
O=C(CCl)N=c1sccn1Cc1cccc2ccccc12	-2.0	25.5	1.7	48.0	91.3*	-98.5*
